Measurements published in paper PMC7862700, “An all-to-all approach to the identification of sequence-specific readers for epigenetic DNA modifications on cytosine”.

Columns and labels:
Assay in all cases: DAPPL (digital affinity profiling via proximity ligation, sequencing); 10 mM Tris-HCl pH 7.5, 50 mM NaCl, 1 mM DTT, 4% glycerol, room temperature, 30 min; GST-TFs on glutathione beads, 16-mer random dsDNA library, 0.1% formaldehyde crosslink after washing; high values mean tight binding
[1] = biological target: T1, FEV (Homo sapiens, UniProt Q99581 1-238); conditions: protein: recombinant; tags: N-terminal GST; dsDNA, one strand shown
T1 sequence: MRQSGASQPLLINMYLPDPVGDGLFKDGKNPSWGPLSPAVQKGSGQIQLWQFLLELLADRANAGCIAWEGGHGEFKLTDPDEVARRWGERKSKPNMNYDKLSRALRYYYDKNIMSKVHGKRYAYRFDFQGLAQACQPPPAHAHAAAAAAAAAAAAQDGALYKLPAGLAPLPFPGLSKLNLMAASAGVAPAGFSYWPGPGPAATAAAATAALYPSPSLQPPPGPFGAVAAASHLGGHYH
Procedure, shortened: (§1)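 A tag-only sample was pooled with DNA-barcoded human transcription factors that had been expressed in yeast as GST fusions and captured on glutathione beads. The pools were incubated for 30 min at room temperature with 200 nmole of a random double-stranded 16-mer DNA library in Tris/NaCl/DTT/glycerol buffer, then washed, crosslinked with 0.1% formaldehyde, proximity-ligated (BsaI/T4 ligase, 1 h, 37 °C), PCR-amplified and sequenced on an Illumina NextSeq500. Binding signal is each hexamer's read frequency for a factor divided by its frequency for the tag-only sample.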

[2] = biological target: ETV5 (Homo sapiens, UniProt P41161 1-510); conditions: protein: recombinant; tags: N-terminal GST; dsDNA, one strand shown
Procedure, shortened: as §1

[3] = biological target: HSF1 (Homo sapiens, UniProt Q00613 1-529); conditions: protein: recombinant; tags: N-terminal GST; chain copies: 3; dsDNA, one strand shown
Procedure, shortened: as §1

[4] = biological target: T2, SPIC (Homo sapiens, UniProt Q8N5J4 1-248); conditions: protein: recombinant; tags: N-terminal GST; dsDNA, one strand shown
T2 sequence: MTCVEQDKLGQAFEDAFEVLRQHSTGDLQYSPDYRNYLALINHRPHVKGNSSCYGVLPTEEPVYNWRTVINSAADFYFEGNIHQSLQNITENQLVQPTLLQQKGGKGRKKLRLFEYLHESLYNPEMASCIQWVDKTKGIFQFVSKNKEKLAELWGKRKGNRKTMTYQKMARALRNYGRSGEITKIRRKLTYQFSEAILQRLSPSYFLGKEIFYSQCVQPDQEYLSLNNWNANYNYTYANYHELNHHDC
Procedure, shortened: as §1

[5] = biological target: ELF4 (Homo sapiens, UniProt Q99607 1-663); conditions: protein: recombinant; tags: N-terminal GST; dsDNA, one strand shown
Procedure, shortened: as §1

[6] = biological target: T3, ELK4 (Homo sapiens, UniProt P28324-2 1-405); conditions: protein: recombinant; tags: N-terminal GST; dsDNA, one strand shown
T3 sequence: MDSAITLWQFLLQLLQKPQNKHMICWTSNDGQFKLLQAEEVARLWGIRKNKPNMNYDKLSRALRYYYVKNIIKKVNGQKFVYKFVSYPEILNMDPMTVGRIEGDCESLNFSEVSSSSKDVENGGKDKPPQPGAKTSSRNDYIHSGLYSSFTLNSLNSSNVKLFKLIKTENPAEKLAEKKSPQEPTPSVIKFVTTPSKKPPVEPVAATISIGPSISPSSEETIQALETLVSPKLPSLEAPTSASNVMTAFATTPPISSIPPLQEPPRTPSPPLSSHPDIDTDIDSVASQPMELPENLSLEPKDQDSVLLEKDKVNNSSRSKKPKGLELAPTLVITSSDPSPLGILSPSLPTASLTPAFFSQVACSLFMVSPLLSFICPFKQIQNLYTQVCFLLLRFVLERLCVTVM
Procedure, shortened: as §1

[7] = biological target: T4, ETV2 (Homo sapiens, UniProt O00321 1-342); conditions: protein: recombinant; tags: N-terminal GST; dsDNA, one strand shown
T4 sequence: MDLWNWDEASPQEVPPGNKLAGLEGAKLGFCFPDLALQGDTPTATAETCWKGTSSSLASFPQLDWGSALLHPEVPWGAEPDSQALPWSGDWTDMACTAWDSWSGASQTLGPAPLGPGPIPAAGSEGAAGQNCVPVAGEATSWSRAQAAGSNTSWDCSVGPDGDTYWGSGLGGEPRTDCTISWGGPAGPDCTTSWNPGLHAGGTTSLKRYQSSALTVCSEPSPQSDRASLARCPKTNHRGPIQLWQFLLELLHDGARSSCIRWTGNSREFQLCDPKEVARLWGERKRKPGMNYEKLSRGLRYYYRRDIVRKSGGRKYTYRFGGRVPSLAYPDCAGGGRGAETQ
Procedure, shortened: as §1

[8] = biological target: T5, ELF3 (Homo sapiens, UniProt P78545 1-371); conditions: protein: recombinant; tags: N-terminal GST; dsDNA, one strand shown
T5 sequence: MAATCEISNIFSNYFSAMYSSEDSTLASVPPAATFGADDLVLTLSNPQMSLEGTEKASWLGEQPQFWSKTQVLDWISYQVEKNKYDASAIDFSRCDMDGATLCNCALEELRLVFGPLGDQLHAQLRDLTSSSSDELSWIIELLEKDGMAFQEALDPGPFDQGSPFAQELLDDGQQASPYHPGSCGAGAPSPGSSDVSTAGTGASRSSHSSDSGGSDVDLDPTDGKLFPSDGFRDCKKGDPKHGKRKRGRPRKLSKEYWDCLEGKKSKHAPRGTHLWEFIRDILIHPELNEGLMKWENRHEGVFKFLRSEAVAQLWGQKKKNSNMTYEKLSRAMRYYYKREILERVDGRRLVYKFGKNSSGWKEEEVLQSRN
Procedure, shortened: as §1

[9] = biological target: CRX (Homo sapiens, UniProt O43186 1-299); conditions: protein: recombinant; tags: N-terminal GST; dsDNA, one strand shown
Procedure, shortened: as §1

[10] = biological target: ETV1 (Homo sapiens, UniProt P50549 1-477); conditions: protein: recombinant; tags: N-terminal GST; dsDNA, one strand shown
Procedure, shortened: as §1

Chain of CRX (O43186 whole entry): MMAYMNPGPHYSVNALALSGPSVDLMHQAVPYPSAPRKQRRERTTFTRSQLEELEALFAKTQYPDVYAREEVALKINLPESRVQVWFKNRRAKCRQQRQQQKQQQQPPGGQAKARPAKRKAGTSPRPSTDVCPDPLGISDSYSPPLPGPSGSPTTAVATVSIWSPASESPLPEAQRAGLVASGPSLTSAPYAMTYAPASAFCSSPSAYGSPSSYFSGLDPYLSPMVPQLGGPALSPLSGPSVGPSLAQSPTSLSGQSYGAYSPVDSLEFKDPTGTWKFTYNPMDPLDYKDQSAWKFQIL
Chain of ELF4 (Q99607 whole entry): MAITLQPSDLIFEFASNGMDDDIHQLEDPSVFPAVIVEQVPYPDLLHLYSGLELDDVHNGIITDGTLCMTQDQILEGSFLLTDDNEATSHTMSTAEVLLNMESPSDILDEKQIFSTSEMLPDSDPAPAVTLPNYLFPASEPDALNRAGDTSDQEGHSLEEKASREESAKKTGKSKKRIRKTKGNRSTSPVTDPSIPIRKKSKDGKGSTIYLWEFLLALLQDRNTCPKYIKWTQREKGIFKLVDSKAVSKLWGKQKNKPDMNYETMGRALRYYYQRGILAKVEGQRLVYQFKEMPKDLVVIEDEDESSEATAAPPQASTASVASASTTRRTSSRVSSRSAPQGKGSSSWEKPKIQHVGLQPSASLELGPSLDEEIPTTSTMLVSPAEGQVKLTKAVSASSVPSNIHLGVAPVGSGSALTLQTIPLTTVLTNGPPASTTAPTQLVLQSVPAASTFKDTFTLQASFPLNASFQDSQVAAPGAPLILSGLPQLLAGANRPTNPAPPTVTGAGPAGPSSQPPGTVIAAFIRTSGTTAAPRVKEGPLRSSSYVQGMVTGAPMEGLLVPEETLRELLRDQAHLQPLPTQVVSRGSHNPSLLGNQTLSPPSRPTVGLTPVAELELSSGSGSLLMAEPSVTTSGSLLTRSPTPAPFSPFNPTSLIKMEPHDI
Chain of ETV5 (P41161 whole entry): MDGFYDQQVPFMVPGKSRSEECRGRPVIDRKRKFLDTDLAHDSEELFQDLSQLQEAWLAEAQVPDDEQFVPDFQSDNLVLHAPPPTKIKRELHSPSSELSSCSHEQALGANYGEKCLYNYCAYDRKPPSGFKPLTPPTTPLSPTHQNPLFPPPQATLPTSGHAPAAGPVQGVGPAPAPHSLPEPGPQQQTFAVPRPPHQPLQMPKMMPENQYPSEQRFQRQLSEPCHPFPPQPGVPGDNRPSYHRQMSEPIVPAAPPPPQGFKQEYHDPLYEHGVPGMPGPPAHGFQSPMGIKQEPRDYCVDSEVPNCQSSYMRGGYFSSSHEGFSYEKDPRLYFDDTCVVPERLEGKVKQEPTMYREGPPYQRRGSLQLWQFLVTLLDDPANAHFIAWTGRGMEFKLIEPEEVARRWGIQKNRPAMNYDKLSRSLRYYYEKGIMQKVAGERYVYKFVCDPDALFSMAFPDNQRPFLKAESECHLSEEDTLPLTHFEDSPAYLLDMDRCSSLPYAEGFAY
Chain of HSF1 (Q00613 whole entry): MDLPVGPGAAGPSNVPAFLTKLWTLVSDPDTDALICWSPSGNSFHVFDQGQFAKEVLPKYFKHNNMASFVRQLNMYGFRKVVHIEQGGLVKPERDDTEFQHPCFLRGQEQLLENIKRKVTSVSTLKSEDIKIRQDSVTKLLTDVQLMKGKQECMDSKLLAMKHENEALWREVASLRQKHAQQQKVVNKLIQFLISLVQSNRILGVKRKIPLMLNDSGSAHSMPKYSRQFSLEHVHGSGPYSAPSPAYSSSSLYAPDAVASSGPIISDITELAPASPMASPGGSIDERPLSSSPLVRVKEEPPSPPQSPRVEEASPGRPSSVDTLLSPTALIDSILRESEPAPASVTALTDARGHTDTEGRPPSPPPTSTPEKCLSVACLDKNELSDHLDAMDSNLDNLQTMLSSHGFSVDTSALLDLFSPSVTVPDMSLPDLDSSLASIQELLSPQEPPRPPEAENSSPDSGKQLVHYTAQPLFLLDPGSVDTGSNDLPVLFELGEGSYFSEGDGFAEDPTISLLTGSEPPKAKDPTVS
Chain of ETV1 (P50549 whole entry): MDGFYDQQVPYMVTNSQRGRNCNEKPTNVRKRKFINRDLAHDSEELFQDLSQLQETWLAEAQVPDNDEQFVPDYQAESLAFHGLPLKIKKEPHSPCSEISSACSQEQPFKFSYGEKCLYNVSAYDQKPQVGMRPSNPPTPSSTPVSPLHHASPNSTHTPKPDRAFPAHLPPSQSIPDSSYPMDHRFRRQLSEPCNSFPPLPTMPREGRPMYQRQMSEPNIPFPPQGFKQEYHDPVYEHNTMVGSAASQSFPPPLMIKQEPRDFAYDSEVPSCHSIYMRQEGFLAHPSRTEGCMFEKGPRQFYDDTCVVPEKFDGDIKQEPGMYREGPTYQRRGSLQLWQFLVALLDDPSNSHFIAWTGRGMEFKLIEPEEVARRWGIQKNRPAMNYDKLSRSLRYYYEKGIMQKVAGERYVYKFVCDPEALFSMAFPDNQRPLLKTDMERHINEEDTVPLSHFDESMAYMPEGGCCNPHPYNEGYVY

Sequence | binding signal [1] | binding signal [2] | binding signal [3] | binding signal [4] | binding signal [5] | binding signal [6] | binding signal [7] | binding signal [8] | binding signal [9] | binding signal [10]
ACCCTC | 1.15 fold enrichment (6-mer frequency, TF over GST control) | 1.2 fold enrichment (6-mer frequency, TF over GST control) | 1.11 fold enrichment (6-mer frequency, TF over GST control) | 1.24 fold enrichment (6-mer frequency, TF over GST control) | 1.25 fold enrichment (6-mer frequency, TF over GST control) | 1.01 fold enrichment (6-mer frequency, TF over GST control) | 1.15 fold enrichment (6-mer frequency, TF over GST control) | 1.12 fold enrichment (6-mer frequency, TF over GST control) | 1.11 fold enrichment (6-mer frequency, TF over GST control) | 1.14 fold enrichment (6-mer frequency, TF over GST control)
CTATTA |  | 1.14 fold enrichment (6-mer frequency, TF over GST control) | 1.3 fold enrichment (6-mer frequency, TF over GST control) | 1.07 fold enrichment (6-mer frequency, TF over GST control) | 1.14 fold enrichment (6-mer frequency, TF over GST control) | 1.09 fold enrichment (6-mer frequency, TF over GST control) | 1.13 fold enrichment (6-mer frequency, TF over GST control) | 1.03 fold enrichment (6-mer frequency, TF over GST control) | 1.76 fold enrichment (6-mer frequency, TF over GST control) | 1.14 fold enrichment (6-mer frequency, TF over GST control)
CCGCAA | 1.29 fold enrichment (6-mer frequency, TF over GST control) | 1.3 fold enrichment (6-mer frequency, TF over GST control) | 1.07 fold enrichment (6-mer frequency, TF over GST control) | 1.42 fold enrichment (6-mer frequency, TF over GST control) | 1.31 fold enrichment (6-mer frequency, TF over GST control) | 1.36 fold enrichment (6-mer frequency, TF over GST control) | 1.35 fold enrichment (6-mer frequency, TF over GST control) | 1.39 fold enrichment (6-mer frequency, TF over GST control) | 1.01 fold enrichment (6-mer frequency, TF over GST control) | 1.38 fold enrichment (6-mer frequency, TF over GST control)
TCCCGC | 1.46 fold enrichment (6-mer frequency, TF over GST control) | 1.41 fold enrichment (6-mer frequency, TF over GST control) | 1.57 fold enrichment (6-mer frequency, TF over GST control) | 1.46 fold enrichment (6-mer frequency, TF over GST control) | 1.55 fold enrichment (6-mer frequency, TF over GST control) | 1.26 fold enrichment (6-mer frequency, TF over GST control) | 1.31 fold enrichment (6-mer frequency, TF over GST control) | 1.36 fold enrichment (6-mer frequency, TF over GST control) | 1.42 fold enrichment (6-mer frequency, TF over GST control) | 1.5 fold enrichment (6-mer frequency, TF over GST control)
AGGTTT |  | 1.05 fold enrichment (6-mer frequency, TF over GST control) | 1.04 fold enrichment (6-mer frequency, TF over GST control) | 1.03 fold enrichment (6-mer frequency, TF over GST control) | 1.07 fold enrichment (6-mer frequency, TF over GST control) | 1.06 fold enrichment (6-mer frequency, TF over GST control) | 1.05 fold enrichment (6-mer frequency, TF over GST control) | 1.07 fold enrichment (6-mer frequency, TF over GST control) | 1.19 fold enrichment (6-mer frequency, TF over GST control) | 1.1 fold enrichment (6-mer frequency, TF over GST control)
CGCCTC | 1.45 fold enrichment (6-mer frequency, TF over GST control) | 1.4 fold enrichment (6-mer frequency, TF over GST control) | 1.1 fold enrichment (6-mer frequency, TF over GST control) | 1.33 fold enrichment (6-mer frequency, TF over GST control) | 1.39 fold enrichment (6-mer frequency, TF over GST control) | 1.14 fold enrichment (6-mer frequency, TF over GST control) | 1.51 fold enrichment (6-mer frequency, TF over GST control) | 1.49 fold enrichment (6-mer frequency, TF over GST control) | 1.05 fold enrichment (6-mer frequency, TF over GST control) | 1.42 fold enrichment (6-mer frequency, TF over GST control)
ACTGAA | 1.19 fold enrichment (6-mer frequency, TF over GST control) | 1.19 fold enrichment (6-mer frequency, TF over GST control) | 1.08 fold enrichment (6-mer frequency, TF over GST control) | 1.31 fold enrichment (6-mer frequency, TF over GST control) | 1.13 fold enrichment (6-mer frequency, TF over GST control) | 1.16 fold enrichment (6-mer frequency, TF over GST control) | 1.05 fold enrichment (6-mer frequency, TF over GST control) | 1.37 fold enrichment (6-mer frequency, TF over GST control) | 1.04 fold enrichment (6-mer frequency, TF over GST control) | 1.19 fold enrichment (6-mer frequency, TF over GST control)
TCCACT | 1.54 fold enrichment (6-mer frequency, TF over GST control) | 1.49 fold enrichment (6-mer frequency, TF over GST control) | 1.47 fold enrichment (6-mer frequency, TF over GST control) | 1.4 fold enrichment (6-mer frequency, TF over GST control) | 1.51 fold enrichment (6-mer frequency, TF over GST control) | 1.49 fold enrichment (6-mer frequency, TF over GST control) | 1.48 fold enrichment (6-mer frequency, TF over GST control) | 1.25 fold enrichment (6-mer frequency, TF over GST control) | 1.33 fold enrichment (6-mer frequency, TF over GST control) | 1.41 fold enrichment (6-mer frequency, TF over GST control)
